# The supplement of paper PMC6555819
# What was measured:
# Assay in all cases: PBM binding z-score (relative to random genomic background probes); higher = stronger binding; sequences stand for … in GC…GCGATTGACAGCGTAGAATGAAGG
# [1] = tested on: PPARg:RXRa DBDmut IVT, anti-RXR (DBD mutation: RXRa K156A/R161A, NR concentration 270 nM, RXRa partner concentration 90 nM)
# Summary of the method: (§1)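 Binding buffer was PBS pH 7.4 with 2% milk, 0.02% Triton X-100, 1 mM DTT, 0.2 mg/mL BSA and 0.4 mg/ml salmon testes DNA. In it, ligand-free nuclear receptor dimers were incubated 1 h on custom Agilent 4×180K protein-binding microarrays carrying double-stranded probes. Antibodies against each partner (one per run) detected binding, and z-scores were calculated against random background probes after regression normalization of scanned fluorescence.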
# [2] = tested on: PPARg:RXRa IVT, anti-PPARg (NR concentration 270 nM, RXRa partner concentration 90 nM)
# Summary of the method: as §1
# [3] = tested on: PPARg DBDmut:RXRa IVT, anti-PPARg (DBD mutation: PPARg1 K132A/R137A, NR concentration 270 nM, RXRa partner concentration 90 nM)
# Summary of the method: as §1
# [4] = tested on: PPARg DBDmut IVT, anti-PPARg (DBD mutation: PPARg1 K132A/R137A, NR concentration 270 nM)
# Summary of the method: as §1
# [5] = tested on: PPARg homodimer (NR concentration 180 nM)
# Summary of the method: as §1
# [6] = tested on: PXR:RXRa (NR concentration 270 nM, RXRa partner concentration 90 nM)
# Summary of the method: as §1
# [7] = tested on: PXR homodimer (NR concentration 270 nM)
# Summary of the method: as §1
# [8] = tested on: RARa:RXR (NR concentration 270 nM, RXRa partner concentration 90 nM)
# Summary of the method: as §1
# [9] = tested on: RARa homodimer (NR concentration 270 nM)
# Summary of the method: as §1
# [10] = tested on: RARb:RXRa (NR concentration 270 nM, RXRa partner concentration 90 nM)
# Summary of the method: as §1
# [11] = tested on: RARb homodimer (NR concentration 270 nM)
# Summary of the method: as §1
# [12] = tested on: RARg:RXRa (NR concentration 270 nM, RXRa partner concentration 90 nM)
# Summary of the method: as §1
# [13] = tested on: RARg homodimer (NR concentration 270 nM)
# Summary of the method: as §1
# [14] = tested on: RXRa DBDmut IVT, anti-RXR (DBD mutation: RXRa K156A/R161A, NR concentration 90 nM)
# Summary of the method: as §1
# [15] = tested on: RXRa homodimer (NR concentration 180 nM)
# Summary of the method: as §1
# [16] = tested on: THRa:RXRa (NR concentration 90 nM, RXRa partner concentration 90 nM)
# Summary of the method: as §1
# [17] = tested on: THRa homodimer (NR concentration 90 nM)
# Summary of the method: as §1
# [18] = tested on: VDR homodimer (NR concentration 270 nM)
# Summary of the method: as §1
Sequence,PBM binding z-score [1],PBM binding z-score [2],PBM binding z-score [3],PBM binding z-score [4],PBM binding z-score [5],PBM binding z-score [6],PBM binding z-score [7],PBM binding z-score [8],PBM binding z-score [9],PBM binding z-score [10],PBM binding z-score [11],PBM binding z-score [12],PBM binding z-score [13],PBM binding z-score [14],PBM binding z-score [15],PBM binding z-score [16],PBM binding z-score [17],PBM binding z-score [18]
TCTGCTAGGTCAACGATGGTAAGCTAATCTGCTA,4.18,4.18,0.49,-0.213,0.663,0.925,-1.17,1.92,-1,4.03,2.66,3.8,4.83,0.819,2.4,2.62,0.291,-0.612
TTACCAAGGTGAGCTGAGATCGTTGATCCAACTC,1.12,1.5,-0.91,-0.653,-1.58,0.00925,-1.19,-0.376,-1.19,0.893,-0.439,-0.0165,0.151,-1.09,-0.0334,1.1,-0.431,-0.976
AATACATGGTCACTAGGCCAGAGTAGGTACGAAT,1.04,2.74,0.798,1.09,0.338,-0.198,-0.158,-0.153,-0.0326,1.14,0.707,0.578,1.01,-0.405,0.58,-0.00579,-0.302,0.15
CGTCTAAGGTCAGAGAGGTCAGTGAATGCCGAGT,3.8,3.69,0.924,-0.453,4.52,6.51,12,5.99,1.28,5.56,5.36,6.8,7.77,3.83,6.37,4.66,3.81,5.7
GCTGCTAGGTCAACTTATGGTCAGCTAAAGCTCG,4.77,4.25,-0.352,-0.235,2.49,2.17,-0.587,3.6,0.316,4.4,3.76,5.26,5.44,1.75,3.1,3.33,1.45,0.364
AGTCAAAGTTCATCTAGCTAACGTAAGATATGCT,0.278,2.41,1.28,0.69,2.37,4.83,4.89,3.89,1.29,4.79,3.76,5.27,6,4.58,4.7,1.67,-0.302,4.9
AATACAGGGTCACAAGGCCAGAGTAGGTACGAAT,3.6,5.38,1.96,1.5,1.69,4.03,0.719,4.97,1.18,4.6,3.8,6.03,5.53,3.06,6.78,3.86,1.78,2.64
GCTGGGAGGACAAGGTCAGAGCTTTGTCCGTAGA,0.282,0.836,-1.6,-1.38,1.02,1.89,-0.0131,2.62,-0.22,3.41,3.21,3.33,3.55,0.766,2.49,3.31,1.8,0.796
CTACCAAGGTGAACAAGGGCGTTGATTACTATTC,2.71,2.55,-0.498,0.223,0.114,0.993,-0.0327,0.539,-0.306,1.81,1.26,1,0.99,0.764,0.725,2.13,0.707,0.903
TTACCAAGGTGAAGGTCGGTGATCCCTCTGTAGA,1.69,2.91,-0.0946,-0.454,0.55,0.481,-0.271,1.28,0.175,1.96,1.61,1.3,0.916,-0.375,1.5,2.21,0.976,0.13
TAGCCTCGGTCAGATCGGGCCAGTATACGCTATA,-1.11,-0.335,-0.636,-1.63,-1.18,-0.533,-1.31,-0.301,-1.52,1.78,0.82,0.738,1.98,-1.02,-0.0826,2.41,-1.11,-1.63
CGAACGAGGGCATGAGTGGATAGCAAATGCCGAT,2.74,1.85,-0.478,-0.831,-0.474,0.213,-0.305,0.373,-0.274,1.91,0.496,1.27,1.61,2.02,0.916,1.04,-0.129,0.792
AGAACGAGGGCAGGCTGAGTTGATAGCAGAGTAG,2,1.53,0.0574,-0.0164,-0.517,0.169,-0.0945,-0.281,-0.536,1.63,0.683,0.569,1.17,0.639,0.342,0.523,-0.552,0.453
GATACAGGGTCAAGGCCAGCGTACGCGTATTGAT,2.09,3.85,0.49,-0.316,2.29,3.48,0.372,4.36,1.03,4.52,3.63,5.27,4.55,2.14,5.61,3.53,1.43,1.31
CCTGCTAGGTCAATGTTCAGCTAAAGCAGCTCGC,4.27,3.55,-0.21,-0.461,1.39,0.795,-0.474,1.54,-0.305,3.8,2.69,3.48,4.07,1.93,1.91,2.34,0.628,0.0912
AGAATGATGTTATACGTAGATCAGGGAAGAAAGT,-0.521,-0.0838,1.57,1.74,-0.218,-0.0656,0.403,-0.276,-0.0154,-0.18,-0.0497,0.194,0.393,-0.231,-0.0318,-0.0993,-0.533,-0.17
CTCGAAAGGTCGGTTGAAGTGAGTATACGGATAA,-0.0991,0.86,0.362,0.582,0.716,1.17,0.13,1.38,0.453,3,1.72,2.38,2.65,0.742,1.98,1.42,0.13,0.557
AGAACGAGGGCAATGAGTAGATAGCACGGGTGGC,2.9,2.75,0.5,-0.201,0.383,0.323,0.226,0.413,0.137,2,0.9,1.33,1.4,1.67,1.14,0.671,-0.3,0.678
TCTGCTAGGTCAATGATGGTCAGCTAATCTGCTA,3.8,3.49,0.246,-0.13,0.244,1.02,-0.71,1.46,-0.32,3.72,2.75,3.45,4.62,1.11,1.89,2.59,0.321,-0.294
CCTACTGGACCATTCAGAGGTCATTGATCATATG,2.24,1.98,0.483,0.13,3.36,4.92,3.43,4.69,1.66,2.8,4.13,3.53,2.94,1.51,3.99,3.04,2.32,4
CCTAGTAGGTCAGGAGGTCACACACCGGATATGA,7.03,7.47,1.73,1.02,4.99,4.94,1.33,6.63,3.21,4.72,5.24,7.25,6.37,1.03,7.18,3.91,2.34,3.13
ACTTACGGGTCAACGAGGTTACAGCACGCGTATA,3.63,4.61,3.52,1.44,2.75,5.25,2.74,5.23,1.58,4.44,3.89,6.06,5.3,2.37,6.55,4.46,1.51,3.71
ATCTCTAGGTAAAAGTTCAGTGTATCCCGAGGAT,2.32,3.71,1.69,1.72,1.66,2.25,2.23,1.53,1.59,2.5,2.33,1.84,2.05,1.12,1.49,1.43,0.678,2.3
CCTTAAGGGTCAAGGTTATAGCACGGGTGGTACG,2.34,3.94,0.0433,0.353,2.23,4.37,0.453,5.62,1.31,5.4,4.66,6.46,6.85,2.7,6.61,3.66,1.03,2.39
CTACCAAGGTGAACAAGGTCGTCGATTACTATTC,2.69,2.94,0.293,-0.426,1.09,2.61,0.761,2.65,0.41,2.27,2.3,2.1,1.77,1.08,2.25,3.64,1.9,1.44
ATCTCTAGGTAACAAGTTTAGTGAAAGAGAGGAC,3.18,2.92,1.24,1.38,1.04,0.591,0.703,0.429,0.873,0.574,0.455,0.384,0.772,0.0199,0.165,0.929,0.836,0.684
AACTCTAGGTAACCAAGTTCAGTGAATGCCGAAC,3.59,2.39,-0.137,0.215,0.0478,1.69,1.29,0.617,0.354,0.858,0.982,0.219,0.32,0.853,0.269,1.34,0.572,2.11
TTTCCAAGGTGAGCTGAGGTCGTTGATCCAACTC,1.18,2.2,0.272,0.546,0.272,4.97,1.26,2.04,-0.538,2.1,1.73,1.51,1.2,0.414,1.59,4.61,2.71,2.61
GCAGACAGGTTAAACGCAGGTAACTCAGGGTGGC,0.14,-0.197,-0.311,-1.1,-0.225,0.235,-0.788,1.11,-0.374,1.12,0.331,1.81,0.406,-0.0571,1.54,2.06,-0.519,-0.623
